In publication PMC7862700, “An all-to-all approach to the identification of sequence-specific readers for epigenetic DNA modifications on cytosine”:

Experiments:
Test in all cases: DAPPL (digital affinity profiling via proximity ligation, sequencing); 10 mM Tris-HCl pH 7.5, 50 mM NaCl, 1 mM DTT, 4% glycerol, room temperature, 30 min; GST-TFs on glutathione beads, 16-mer random dsDNA library, 0.1% formaldehyde crosslink after washing; high values mean tight binding
FLI1 = biological target: T1, FLI1 (Homo sapiens, UniProt Q01543 1-452); details: protein: recombinant; tags: N-terminal GST; dsDNA, one strand shown
T1 sequence: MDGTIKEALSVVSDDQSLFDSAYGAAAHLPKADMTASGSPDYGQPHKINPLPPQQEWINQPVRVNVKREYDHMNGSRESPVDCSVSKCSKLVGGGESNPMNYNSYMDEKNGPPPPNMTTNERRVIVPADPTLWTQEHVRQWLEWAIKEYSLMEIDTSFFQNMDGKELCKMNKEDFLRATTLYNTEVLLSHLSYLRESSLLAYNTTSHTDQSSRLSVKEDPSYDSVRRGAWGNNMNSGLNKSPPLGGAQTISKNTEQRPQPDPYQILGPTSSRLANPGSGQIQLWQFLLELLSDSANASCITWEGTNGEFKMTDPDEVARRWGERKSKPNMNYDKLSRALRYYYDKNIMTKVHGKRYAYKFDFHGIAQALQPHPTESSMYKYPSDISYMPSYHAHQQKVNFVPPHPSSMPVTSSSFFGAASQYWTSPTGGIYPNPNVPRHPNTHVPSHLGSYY
How it was run: (§1)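 Human transcription factors were made in yeast as GST fusions, captured on glutathione beads and barcoded with DNA. With a tag-only sample included, the pool was incubated with 200 nmole of a random double-stranded 16-mer DNA library in Tris/NaCl/DTT/glycerol buffer at room temperature for 30 min, then crosslinked with 0.1% formaldehyde after washing, ligated by proximity, amplified and sequenced. For binding signal, each hexamer's read frequency for a factor is divided by its frequency for the tag-only sample.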

ELK1 = biological target: T2, ELK1 (Homo sapiens, UniProt P19419 1-428); details: protein: recombinant; tags: N-terminal GST; dsDNA, one strand shown
T2 sequence: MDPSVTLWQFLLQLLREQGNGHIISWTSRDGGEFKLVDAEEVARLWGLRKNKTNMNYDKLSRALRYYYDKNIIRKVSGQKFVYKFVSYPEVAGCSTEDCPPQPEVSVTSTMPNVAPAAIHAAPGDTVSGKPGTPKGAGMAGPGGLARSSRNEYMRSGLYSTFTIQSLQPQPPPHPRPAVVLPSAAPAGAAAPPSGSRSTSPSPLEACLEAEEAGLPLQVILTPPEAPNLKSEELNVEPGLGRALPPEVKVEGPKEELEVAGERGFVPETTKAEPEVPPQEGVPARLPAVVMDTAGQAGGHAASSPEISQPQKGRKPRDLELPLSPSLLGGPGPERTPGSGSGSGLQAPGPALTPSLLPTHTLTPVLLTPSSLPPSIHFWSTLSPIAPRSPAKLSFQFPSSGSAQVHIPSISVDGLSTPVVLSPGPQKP
How it was run: as §1

GABPA = biological target: T3, GABPA (Homo sapiens, UniProt Q06546 1-454); details: protein: recombinant; tags: N-terminal GST; dsDNA, one strand shown
T3 sequence: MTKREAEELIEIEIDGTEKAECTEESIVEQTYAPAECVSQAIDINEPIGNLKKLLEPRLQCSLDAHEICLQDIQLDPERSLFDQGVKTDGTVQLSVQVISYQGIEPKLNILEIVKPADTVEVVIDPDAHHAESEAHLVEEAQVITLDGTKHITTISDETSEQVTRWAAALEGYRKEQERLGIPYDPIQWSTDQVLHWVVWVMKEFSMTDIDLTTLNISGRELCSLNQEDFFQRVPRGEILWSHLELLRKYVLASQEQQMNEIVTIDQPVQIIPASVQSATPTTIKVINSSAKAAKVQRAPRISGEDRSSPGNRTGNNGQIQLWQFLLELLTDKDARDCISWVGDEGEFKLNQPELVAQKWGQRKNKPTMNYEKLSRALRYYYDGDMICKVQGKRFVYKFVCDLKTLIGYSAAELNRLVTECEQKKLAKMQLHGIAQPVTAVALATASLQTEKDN
How it was run: as §1

ERG = biological target: T4, ERG (Homo sapiens, UniProt P11308 1-479); details: protein: recombinant; tags: N-terminal GST; dsDNA, one strand shown
T4 sequence: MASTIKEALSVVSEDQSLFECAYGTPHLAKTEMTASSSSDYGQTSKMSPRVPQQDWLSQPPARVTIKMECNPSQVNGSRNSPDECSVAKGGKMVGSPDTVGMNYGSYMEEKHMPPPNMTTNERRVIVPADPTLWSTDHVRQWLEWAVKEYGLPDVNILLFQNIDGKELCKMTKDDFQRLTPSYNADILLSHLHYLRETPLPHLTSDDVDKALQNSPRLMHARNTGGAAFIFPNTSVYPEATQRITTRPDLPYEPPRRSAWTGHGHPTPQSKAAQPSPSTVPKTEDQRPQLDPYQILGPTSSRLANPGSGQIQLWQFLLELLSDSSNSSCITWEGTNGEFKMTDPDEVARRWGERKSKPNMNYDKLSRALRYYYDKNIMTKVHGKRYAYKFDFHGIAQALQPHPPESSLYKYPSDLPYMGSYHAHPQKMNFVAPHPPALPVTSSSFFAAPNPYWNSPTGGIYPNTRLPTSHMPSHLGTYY
How it was run: as §1

ELF1 = ELF1 (Homo sapiens, UniProt P32519 1-619); details: protein: recombinant; tags: N-terminal GST; dsDNA, one strand shown
Sequence of ELF1 (P32519 whole entry): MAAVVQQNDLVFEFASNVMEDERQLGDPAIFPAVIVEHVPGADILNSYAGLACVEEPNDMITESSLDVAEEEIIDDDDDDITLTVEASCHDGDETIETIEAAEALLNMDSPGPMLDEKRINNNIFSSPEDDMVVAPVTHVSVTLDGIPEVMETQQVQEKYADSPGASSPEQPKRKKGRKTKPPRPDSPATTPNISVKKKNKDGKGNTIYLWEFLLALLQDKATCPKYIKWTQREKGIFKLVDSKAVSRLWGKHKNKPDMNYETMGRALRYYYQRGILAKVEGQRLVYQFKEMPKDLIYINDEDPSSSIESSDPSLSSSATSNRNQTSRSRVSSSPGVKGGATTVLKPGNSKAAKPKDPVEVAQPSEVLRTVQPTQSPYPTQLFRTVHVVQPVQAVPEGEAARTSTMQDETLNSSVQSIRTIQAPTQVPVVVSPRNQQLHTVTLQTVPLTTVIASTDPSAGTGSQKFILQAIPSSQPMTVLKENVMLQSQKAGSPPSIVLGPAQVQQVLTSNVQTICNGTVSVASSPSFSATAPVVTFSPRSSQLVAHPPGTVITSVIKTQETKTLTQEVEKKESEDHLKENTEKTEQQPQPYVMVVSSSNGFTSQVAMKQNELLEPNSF
How it was run: as §1

EHF = biological target: T5, EHF (Homo sapiens, UniProt Q9NZC4 1-300); details: protein: recombinant; tags: N-terminal GST; dsDNA, one strand shown
T5 sequence: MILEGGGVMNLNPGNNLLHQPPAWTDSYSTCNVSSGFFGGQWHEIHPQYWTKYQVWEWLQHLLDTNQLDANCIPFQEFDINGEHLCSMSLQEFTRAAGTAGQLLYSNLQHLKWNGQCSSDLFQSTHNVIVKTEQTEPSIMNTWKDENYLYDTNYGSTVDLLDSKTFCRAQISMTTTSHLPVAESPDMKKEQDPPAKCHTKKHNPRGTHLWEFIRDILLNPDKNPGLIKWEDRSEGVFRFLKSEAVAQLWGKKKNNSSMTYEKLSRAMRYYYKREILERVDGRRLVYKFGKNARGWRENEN
How it was run: as §1

SPI1 = SPI1 (Homo sapiens, UniProt P17947 1-270); details: protein: recombinant; tags: N-terminal GST; dsDNA, one strand shown
How it was run: as §1

SPIB = SPIB (Homo sapiens, UniProt Q01892 1-262); details: protein: recombinant; tags: N-terminal GST; dsDNA, one strand shown
Sequence of SPIB (Q01892 whole entry): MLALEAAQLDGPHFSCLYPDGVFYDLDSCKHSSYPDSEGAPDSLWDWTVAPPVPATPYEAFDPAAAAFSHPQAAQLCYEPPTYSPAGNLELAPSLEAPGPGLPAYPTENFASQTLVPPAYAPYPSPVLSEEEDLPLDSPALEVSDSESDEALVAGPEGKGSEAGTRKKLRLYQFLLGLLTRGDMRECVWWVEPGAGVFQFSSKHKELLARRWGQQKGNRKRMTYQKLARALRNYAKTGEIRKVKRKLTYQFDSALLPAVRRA
How it was run: as §1

ELK3 = biological target: T6, ELK3 (Homo sapiens, UniProt P41970 1-407); details: protein: recombinant; tags: N-terminal GST; dsDNA, one strand shown
T6 sequence: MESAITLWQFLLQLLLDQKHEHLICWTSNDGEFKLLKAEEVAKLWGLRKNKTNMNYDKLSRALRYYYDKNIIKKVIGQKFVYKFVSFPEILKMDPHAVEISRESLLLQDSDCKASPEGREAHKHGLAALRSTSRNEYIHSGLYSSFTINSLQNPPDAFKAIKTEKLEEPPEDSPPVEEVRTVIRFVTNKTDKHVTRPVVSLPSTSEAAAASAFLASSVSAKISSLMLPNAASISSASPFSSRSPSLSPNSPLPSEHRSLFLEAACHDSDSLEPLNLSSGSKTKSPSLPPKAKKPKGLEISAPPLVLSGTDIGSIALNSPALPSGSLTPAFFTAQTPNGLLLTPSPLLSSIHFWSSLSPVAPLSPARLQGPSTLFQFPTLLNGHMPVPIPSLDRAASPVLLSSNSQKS
How it was run: as §1

FEV = biological target: T7, FEV (Homo sapiens, UniProt Q99581 1-238); details: protein: recombinant; tags: N-terminal GST; dsDNA, one strand shown
T7 sequence: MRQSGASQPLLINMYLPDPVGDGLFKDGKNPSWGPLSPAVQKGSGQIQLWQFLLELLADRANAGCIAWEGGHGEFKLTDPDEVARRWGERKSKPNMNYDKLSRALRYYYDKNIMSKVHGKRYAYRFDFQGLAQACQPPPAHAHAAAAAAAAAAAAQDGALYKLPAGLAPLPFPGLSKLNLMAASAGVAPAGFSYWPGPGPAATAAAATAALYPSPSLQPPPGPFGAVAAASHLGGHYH
How it was run: as §1

ETV5 = ETV5 (Homo sapiens, UniProt P41161 1-510); details: protein: recombinant; tags: N-terminal GST; dsDNA, one strand shown
Sequence of ETV5 (P41161 whole entry): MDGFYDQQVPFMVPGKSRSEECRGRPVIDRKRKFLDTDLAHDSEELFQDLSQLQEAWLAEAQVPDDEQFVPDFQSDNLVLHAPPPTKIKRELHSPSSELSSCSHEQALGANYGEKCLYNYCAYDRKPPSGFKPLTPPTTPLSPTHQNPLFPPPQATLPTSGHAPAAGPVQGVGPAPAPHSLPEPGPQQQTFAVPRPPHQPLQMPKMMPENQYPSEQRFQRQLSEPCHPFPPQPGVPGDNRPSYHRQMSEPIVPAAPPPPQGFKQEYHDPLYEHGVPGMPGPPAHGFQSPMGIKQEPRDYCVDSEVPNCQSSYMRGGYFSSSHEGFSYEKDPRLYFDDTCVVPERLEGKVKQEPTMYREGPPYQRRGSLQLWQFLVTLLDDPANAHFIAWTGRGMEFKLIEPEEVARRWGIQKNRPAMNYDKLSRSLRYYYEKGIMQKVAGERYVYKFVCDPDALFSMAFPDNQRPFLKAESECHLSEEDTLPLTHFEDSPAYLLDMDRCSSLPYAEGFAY
How it was run: as §1

HSF1 = HSF1 (Homo sapiens, UniProt Q00613 1-529); details: protein: recombinant; tags: N-terminal GST; chain copies: 3; dsDNA, one strand shown
Sequence of HSF1 (Q00613 whole entry): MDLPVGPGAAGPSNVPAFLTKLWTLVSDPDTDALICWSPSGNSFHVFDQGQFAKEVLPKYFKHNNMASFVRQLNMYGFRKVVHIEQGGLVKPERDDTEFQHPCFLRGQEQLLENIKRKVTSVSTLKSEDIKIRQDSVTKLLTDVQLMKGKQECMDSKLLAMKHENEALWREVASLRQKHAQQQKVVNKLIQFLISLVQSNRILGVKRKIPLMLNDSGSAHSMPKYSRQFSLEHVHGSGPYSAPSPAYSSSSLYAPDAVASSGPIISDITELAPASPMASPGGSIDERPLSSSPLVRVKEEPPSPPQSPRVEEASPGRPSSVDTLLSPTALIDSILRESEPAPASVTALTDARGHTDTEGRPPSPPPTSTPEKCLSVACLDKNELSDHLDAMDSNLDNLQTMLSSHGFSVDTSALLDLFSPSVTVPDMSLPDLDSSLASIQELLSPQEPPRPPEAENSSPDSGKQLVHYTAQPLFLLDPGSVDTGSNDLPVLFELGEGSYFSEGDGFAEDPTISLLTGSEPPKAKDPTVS
How it was run: as §1

SPIC = biological target: T8, SPIC (Homo sapiens, UniProt Q8N5J4 1-248); details: protein: recombinant; tags: N-terminal GST; dsDNA, one strand shown
T8 sequence: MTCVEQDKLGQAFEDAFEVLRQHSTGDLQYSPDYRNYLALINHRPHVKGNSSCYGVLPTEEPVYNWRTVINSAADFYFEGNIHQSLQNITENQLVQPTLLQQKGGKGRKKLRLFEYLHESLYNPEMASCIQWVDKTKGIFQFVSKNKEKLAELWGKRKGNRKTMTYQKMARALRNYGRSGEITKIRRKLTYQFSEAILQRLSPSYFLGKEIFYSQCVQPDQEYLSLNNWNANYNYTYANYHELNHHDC
How it was run: as §1

ELF4 = ELF4 (Homo sapiens, UniProt Q99607 1-663); details: protein: recombinant; tags: N-terminal GST; dsDNA, one strand shown
Sequence of ELF4 (Q99607 whole entry): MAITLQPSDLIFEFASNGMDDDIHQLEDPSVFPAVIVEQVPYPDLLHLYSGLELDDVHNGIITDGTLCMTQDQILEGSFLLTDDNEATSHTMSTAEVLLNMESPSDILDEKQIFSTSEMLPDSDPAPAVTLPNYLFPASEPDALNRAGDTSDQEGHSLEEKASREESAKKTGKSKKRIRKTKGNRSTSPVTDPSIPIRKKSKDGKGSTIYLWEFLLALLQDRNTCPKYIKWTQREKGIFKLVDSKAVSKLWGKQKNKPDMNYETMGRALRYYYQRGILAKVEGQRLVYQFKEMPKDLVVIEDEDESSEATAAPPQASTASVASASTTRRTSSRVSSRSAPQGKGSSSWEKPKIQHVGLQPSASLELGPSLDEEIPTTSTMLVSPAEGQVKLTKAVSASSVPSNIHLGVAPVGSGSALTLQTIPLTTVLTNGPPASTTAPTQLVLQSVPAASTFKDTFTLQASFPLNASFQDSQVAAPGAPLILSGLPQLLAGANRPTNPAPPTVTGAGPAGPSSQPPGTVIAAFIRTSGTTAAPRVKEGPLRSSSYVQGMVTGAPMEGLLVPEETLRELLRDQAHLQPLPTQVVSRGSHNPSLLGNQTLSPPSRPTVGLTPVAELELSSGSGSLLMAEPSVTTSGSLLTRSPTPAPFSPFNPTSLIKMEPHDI
How it was run: as §1

ELK4 = biological target: T9, ELK4 (Homo sapiens, UniProt P28324-2 1-405); details: protein: recombinant; tags: N-terminal GST; dsDNA, one strand shown
T9 sequence: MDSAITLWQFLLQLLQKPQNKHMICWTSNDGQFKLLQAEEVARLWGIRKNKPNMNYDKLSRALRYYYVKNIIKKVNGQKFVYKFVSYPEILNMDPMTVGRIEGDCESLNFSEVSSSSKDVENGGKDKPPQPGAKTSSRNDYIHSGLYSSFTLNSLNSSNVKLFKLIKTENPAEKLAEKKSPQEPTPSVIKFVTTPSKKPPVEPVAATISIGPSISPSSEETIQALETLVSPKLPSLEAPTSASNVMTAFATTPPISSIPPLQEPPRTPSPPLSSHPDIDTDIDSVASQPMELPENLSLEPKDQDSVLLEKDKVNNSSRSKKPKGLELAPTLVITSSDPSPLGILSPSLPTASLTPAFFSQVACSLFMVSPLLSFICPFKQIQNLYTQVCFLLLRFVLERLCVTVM
How it was run: as §1

ETV2 = biological target: T10, ETV2 (Homo sapiens, UniProt O00321 1-342); details: protein: recombinant; tags: N-terminal GST; dsDNA, one strand shown
T10 sequence: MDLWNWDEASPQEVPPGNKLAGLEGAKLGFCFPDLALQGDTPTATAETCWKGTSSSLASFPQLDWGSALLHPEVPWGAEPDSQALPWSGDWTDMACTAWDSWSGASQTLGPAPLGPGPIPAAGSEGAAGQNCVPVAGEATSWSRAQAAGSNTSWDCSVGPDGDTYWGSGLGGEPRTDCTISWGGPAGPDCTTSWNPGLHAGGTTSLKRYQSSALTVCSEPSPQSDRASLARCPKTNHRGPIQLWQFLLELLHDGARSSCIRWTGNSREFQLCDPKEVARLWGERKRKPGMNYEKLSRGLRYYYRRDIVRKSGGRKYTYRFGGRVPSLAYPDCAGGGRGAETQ
How it was run: as §1

ELF3 = biological target: T11, ELF3 (Homo sapiens, UniProt P78545 1-371); details: protein: recombinant; tags: N-terminal GST; dsDNA, one strand shown
T11 sequence: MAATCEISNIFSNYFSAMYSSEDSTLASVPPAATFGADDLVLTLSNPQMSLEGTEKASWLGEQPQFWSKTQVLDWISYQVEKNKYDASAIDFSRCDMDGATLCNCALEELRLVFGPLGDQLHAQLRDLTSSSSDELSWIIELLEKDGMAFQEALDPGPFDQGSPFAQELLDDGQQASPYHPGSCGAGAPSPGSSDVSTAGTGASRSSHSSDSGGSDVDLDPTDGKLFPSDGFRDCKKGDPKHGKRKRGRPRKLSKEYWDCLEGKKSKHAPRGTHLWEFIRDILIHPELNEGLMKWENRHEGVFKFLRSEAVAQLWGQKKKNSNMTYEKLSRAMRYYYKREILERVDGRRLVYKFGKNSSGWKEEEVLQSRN
How it was run: as §1

CRX = CRX (Homo sapiens, UniProt O43186 1-299); details: protein: recombinant; tags: N-terminal GST; dsDNA, one strand shown
Sequence of CRX (O43186 whole entry): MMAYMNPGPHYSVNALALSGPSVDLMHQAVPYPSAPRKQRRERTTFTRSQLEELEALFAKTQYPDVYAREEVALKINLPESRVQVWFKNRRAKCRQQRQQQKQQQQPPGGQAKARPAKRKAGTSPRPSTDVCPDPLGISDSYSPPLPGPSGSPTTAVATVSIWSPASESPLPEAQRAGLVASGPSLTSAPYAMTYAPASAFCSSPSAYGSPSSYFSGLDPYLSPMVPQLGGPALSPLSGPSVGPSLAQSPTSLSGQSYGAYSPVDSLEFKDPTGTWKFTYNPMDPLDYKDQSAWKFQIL
How it was run: as §1

ETV1 = ETV1 (Homo sapiens, UniProt P50549 1-477); details: protein: recombinant; tags: N-terminal GST; dsDNA, one strand shown
Sequence of ETV1 (P50549 whole entry): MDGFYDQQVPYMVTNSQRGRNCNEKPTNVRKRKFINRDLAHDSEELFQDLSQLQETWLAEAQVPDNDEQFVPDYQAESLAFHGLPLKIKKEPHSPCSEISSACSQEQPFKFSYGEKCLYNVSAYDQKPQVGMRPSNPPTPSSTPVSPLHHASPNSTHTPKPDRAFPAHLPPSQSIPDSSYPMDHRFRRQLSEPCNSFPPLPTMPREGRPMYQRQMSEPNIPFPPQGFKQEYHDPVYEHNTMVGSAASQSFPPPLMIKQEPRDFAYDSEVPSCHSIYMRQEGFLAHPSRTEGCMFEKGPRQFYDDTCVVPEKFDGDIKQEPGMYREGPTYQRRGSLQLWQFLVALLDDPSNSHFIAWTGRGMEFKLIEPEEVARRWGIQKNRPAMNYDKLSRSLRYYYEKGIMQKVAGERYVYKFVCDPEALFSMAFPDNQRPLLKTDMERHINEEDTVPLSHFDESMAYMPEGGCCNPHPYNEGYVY
How it was run: as §1

GCTATA
binding signal (FLI1): 1.17 fold enrichment (6-mer frequency, TF over GST control) | binding signal (ELK1): 1.11 fold enrichment (6-mer frequency, TF over GST control) | binding signal (GABPA): 1.16 fold enrichment (6-mer frequency, TF over GST control) | binding signal (ERG): 1.16 fold enrichment (6-mer frequency, TF over GST control) | binding signal (ELF1): 1.19 fold enrichment (6-mer frequency, TF over GST control) | binding signal (EHF): 1.16 fold enrichment (6-mer frequency, TF over GST control) | binding signal (SPI1): 1.09 fold enrichment (6-mer frequency, TF over GST control) | binding signal (SPIB): 1.25 fold enrichment (6-mer frequency, TF over GST control) | binding signal (ELK3): 1.24 fold enrichment (6-mer frequency, TF over GST control) | binding signal (FEV): 1.14 fold enrichment (6-mer frequency, TF over GST control) | binding signal (ETV5): 1.18 fold enrichment (6-mer frequency, TF over GST control) | binding signal (HSF1): 1.08 fold enrichment (6-mer frequency, TF over GST control) | binding signal (SPIC): 1.08 fold enrichment (6-mer frequency, TF over GST control) | binding signal (ELF4): 1.14 fold enrichment (6-mer frequency, TF over GST control) | binding signal (ELK4): 1.18 fold enrichment (6-mer frequency, TF over GST control) | binding signal (ETV2): 1.2 fold enrichment (6-mer frequency, TF over GST control) | binding signal (ELF3): 1.22 fold enrichment (6-mer frequency, TF over GST control) | binding signal (CRX): 1.23 fold enrichment (6-mer frequency, TF over GST control) | binding signal (ETV1): 1.14 fold enrichment (6-mer frequency, TF over GST control)
